Test results reported in the supplement of paper PMC8728848.
The sample as a whole holds a higher share of the strongest signals than the screen did.

Tests used:
Assay in all cases: glycan array binding signal (z-score within array); higher = stronger binding
Conditions in all cases: glycan notation: IUPAC condensed, linker removed
[1] = target: Fuc(a1-2)Gal(b1-3)[Fuc(a1-4)]GlcNAc(b1-2)Man(a1-3)[Fuc(a1-2)Gal(b1-3)[Fuc(a1-4)]GlcNAc(b1-2)Man(a1-3)]Man(b1-4)GlcNAc(b1-4)GlcNAc
Procedure, shortened: (§1)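 Negative Z-scores can be read as non-binding. The Z-score is calculated within each array and then averaged across arrays of one protein sequence at different concentrations or buffers and across linkers. Arrays, 3228 in all, were curated from the Consortium for Functional Glycomics database and kept only where the protein sequence was available.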

[2] = target: Fuc(a1-2)Gal(b1-4)GlcNAc(b1-2)Man
Procedure, shortened: as §1

[3] = target: Fuc(a1-2)[Gal(a1-3)]Gal(b1-4)GlcNAc(b1-2)Man
Procedure, shortened: as §1

[4] = target: Fuc(a1-2)[Gal(a1-4)]Gal(b1-4)GlcNAc
Procedure, shortened: as §1

[5] = target: Fuc(a1-2)[GalNAc(a1-3)]Gal(b1-4)GlcNAc(b1-6)GalNAc
Procedure, shortened: as §1

[6] = target: Fuc(a1-3)[Gal(b1-4)]GlcNAc(b1-6)GalNAc
Procedure, shortened: as §1

[7] = target: Gal(a1-3)Gal(b1-3)GlcNAc(b1-2)Man
Procedure, shortened: as §1

[8] = target: Gal(a1-4)Gal(b1-3)GlcNAc(b1-2)Man(a1-3)[Gal(a1-4)Gal(b1-3)GlcNAc(b1-2)Man(a1-6)]Man(b1-4)GlcNAc(b1-4)GlcNAc
Procedure, shortened: as §1

[9] = target: Gal(b1-3)GlcNAc(a1-3)Gal(b1-4)GlcNAc
Procedure, shortened: as §1

[10] = target: Gal(b1-3)GlcNAc(b1-2)Man(a1-3)[GlcNAc(b1-4)][Gal(b1-3)GlcNAc(b1-2)Man(a1-6)]Man(b1-4)GlcNAc(b1-4)GlcNAc
Procedure, shortened: as §1

[11] = target: Gal(b1-3)GlcNAc(b1-3)Gal(b1-4)Glc
Procedure, shortened: as §1

[12] = target: Gal(b1-3)GlcNAc(b1-3)Gal(b1-4)GlcNAc(b1-3)Gal(b1-4)GlcNAc(b1-2)[Gal(b1-3)GlcNAc(b1-3)Gal(b1-4)GlcNAc(b1-3)Gal(b1-4)GlcNAc(b1-6)]Man(a1-6)[Gal(b1-3)GlcNAc(b1-3)Gal(b1-4)GlcNAc(b1-3)Gal(b1-4)GlcNAc(b1-2)Man(a1-3)]Man(b1-4)GlcNAc(b1-4)[Fuc(a1-6)]GlcNAc
Procedure, shortened: as §1

[13] = target: Gal(b1-4)GlcNAc(b1-2)Man(a1-3)Man(b1-4)GlcNAc(b1-4)GlcNAc
Procedure, shortened: as §1

[14] = target: Gal(b1-4)GlcNAc(b1-2)[Gal(b1-4)GlcNAc(b1-4)]Man(a1-3)[Gal(b1-4)GlcNAc(b1-2)[Gal(b1-4)GlcNAc(b1-6)]Man(a1-6)]Man(b1-4)GlcNAc(b1-4)GlcNAc
Procedure, shortened: as §1

[15] = target: Gal(b1-4)GlcNAc(b1-3)Gal(b1-4)GlcNAc(b1-2)Man(a1-3)[Gal(b1-4)GlcNAc(b1-3)Gal(b1-4)GlcNAc(b1-2)Man(a1-6)]Man(b1-4)GlcNAc(b1-4)GlcNAc
Procedure, shortened: as §1

[16] = target: Gal(b1-4)GlcNAc(b1-3)Gal(b1-4)GlcNAc(b1-3)Gal(b1-4)GlcNAc(b1-2)Man(a1-3)[Gal(b1-4)GlcNAc(b1-3)Gal(b1-4)GlcNAc(b1-3)Gal(b1-4)GlcNAc(b1-2)Man(a1-6)]Man(b1-4)GlcNAc(b1-4)GlcNAc
Procedure, shortened: as §1

[17] = target: Gal(b1-4)GlcNAc(b1-3)Gal(b1-4)GlcNAc(b1-3)Gal(b1-4)GlcNAc(b1-3)Gal(b1-4)GlcNAc(b1-3)Gal(b1-4)GlcNAc(b1-2)Man(a1-3)[Gal(b1-4)GlcNAc(b1-3)Gal(b1-4)GlcNAc(b1-3)Gal(b1-4)GlcNAc(b1-3)Gal(b1-4)GlcNAc(b1-3)Gal(b1-4)GlcNAc(b1-2)Man(a1-6)]Man(b1-4)GlcNAc(b1-4)[Fuc(a1-6)]GlcNAc
Procedure, shortened: as §1

[18] = target: Gal(b1-4)GlcNAc(b1-3)Gal(b1-4)GlcNAc(b1-3)Gal(b1-4)GlcNAc(b1-3)Gal(b1-4)GlcNAc(b1-3)Gal(b1-4)GlcNAc(b1-2)[Gal(b1-4)GlcNAc(b1-3)Gal(b1-4)GlcNAc(b1-3)Gal(b1-4)GlcNAc(b1-3)Gal(b1-4)GlcNAc(b1-3)Gal(b1-4)GlcNAc(b1-6)]Man(a1-6)[Gal(b1-4)GlcNAc(b1-3)Gal(b1-4)GlcNAc(b1-3)Gal(b1-4)GlcNAc(b1-3)Gal(b1-4)GlcNAc(b1-3)Gal(b1-4)GlcNAc(b1-2)Man(a1-3)]Man(b1-4)GlcNAc(b1-4)[Fuc(a1-6)]GlcNAc
Procedure, shortened: as §1

[19] = target: Gal(b1-4)GlcNAc(b1-3)Gal(b1-4)GlcNAc(b1-3)Gal(b1-4)GlcNAc(b1-3)Gal(b1-4)GlcNAc(b1-3)Gal(b1-4)GlcNAc(b1-3)Gal(b1-4)GlcNAc(b1-2)Man(a1-3)[Gal(b1-4)GlcNAc(b1-3)Gal(b1-4)GlcNAc(b1-3)Gal(b1-4)GlcNAc(b1-3)Gal(b1-4)GlcNAc(b1-3)Gal(b1-4)GlcNAc(b1-3)Gal(b1-4)GlcNAc(b1-2)Man(a1-6)]Man(b1-4)GlcNAc(b1-4)GlcNAc
Procedure, shortened: as §1

[20] = target: Gal(b1-4)GlcNAc(b1-3)Gal(b1-4)GlcNAc(b1-6)[Gal(b1-3)]GalNAc
Procedure, shortened: as §1

Gal(b1-6)Gal = target: Gal(b1-6)Gal
Procedure, shortened: as §1

Gal4S6S(b1-4)GlcNAc = target: Gal4S6S(b1-4)GlcNAc
Procedure, shortened: as §1

Gal6S(b1-3)GlcNAc = target: Gal6S(b1-3)GlcNAc
Procedure, shortened: as §1

[21] = target: GalNAc3S(b1-4)[Fuc(a1-3)]GlcNAc
Procedure, shortened: as §1

Glc(a1-4)Glc = target: Glc(a1-4)Glc
Procedure, shortened: as §1

[22] = target: Glc(a1-4)Glc(a1-4)Glc(a1-4)Glc
Procedure, shortened: as §1

GlcA(b1-3)GlcNAc = target: GlcA(b1-3)GlcNAc
Procedure, shortened: as §1

[23] = target: GlcNAc(a1-3)Gal(b1-4)GlcNAc
Procedure, shortened: as §1

[24] = target: GlcNAc(b1-2)[GlcNAc(b1-6)]Man(a1-6)[GlcNAc(b1-2)Man(a1-3)]Man(b1-4)GlcNAc(b1-4)[Fuc(a1-6)]GlcNAc
Procedure, shortened: as §1

[25] = target: GlcNAc(b1-2)[GlcNAc(b1-6)]Man(a1-6)[GlcNAc(b1-4)][GlcNAc(b1-2)Man(a1-3)]Man(b1-4)GlcNAc(b1-4)GlcNAc
Procedure, shortened: as §1

GlcNAc(b1-3)Gal = target: GlcNAc(b1-3)Gal
Procedure, shortened: as §1

[26] = target: GlcNAc(b1-3)[GlcNAc(b1-6)]GalNAc
Procedure, shortened: as §1

[27] = target: GlcNAc(b1-4)GlcNAc(b1-4)GlcNAc
Procedure, shortened: as §1

[28] = target: GlcNAc(b1-4)GlcNAc(b1-4)GlcNAc(b1-4)GlcNAc(b1-4)GlcNAc
Procedure, shortened: as §1

[29] = target: GlcNAc(b1-6)Gal(b1-4)GlcNAc
Procedure, shortened: as §1

GlcNAc(b1-6)GalNAc = target: GlcNAc(b1-6)GalNAc
Procedure, shortened: as §1

MurNAc(b1-4)GlcNAc = target: MurNAc(b1-4)GlcNAc
Procedure, shortened: as §1

[30] = target: Neu5Ac(a2-3)Gal(b1-3)GlcNAc(b1-2)Man(a1-3)[Neu5Ac(a2-3)Gal(b1-3)GlcNAc(b1-2)Man(a1-6)]Man(b1-4)GlcNAc(b1-4)GlcNAc
Procedure, shortened: as §1

[31] = target: Neu5Ac(a2-3)Gal(b1-3)GlcNAc6S
Procedure, shortened: as §1

[32] = target: Neu5Ac(a2-3)Gal(b1-3)]Neu5Ac(a2-3)Gal(b1-4)]GlcNAc
Procedure, shortened: as §1

[33] = target: Neu5Ac(a2-3)Gal(b1-4)[Fuc(a1-3)]GlcNAc(b1-3)Gal(b1-4)GlcNAc
Procedure, shortened: as §1

[34] = target: Neu5Ac(a2-3)Gal(b1-4)[Fuc(a1-3)]GlcNAc(b1-6)[Gal(b1-3)]GalNAc
Procedure, shortened: as §1

[35] = target: Neu5Ac(a2-3)Gal(b1-4)[Fuc(a1-3)]GlcNAc(b1-6)[Neu5Ac(a2-3)Gal(b1-3)]GalNAc
Procedure, shortened: as §1

[36] = target: Neu5Ac(a2-6)Gal(b1-4)GlcNAc(b1-2)[Neu5Ac(a2-6)Gal(b1-4)GlcNAc(b1-4)]Man(a1-3)[GlcNAc(b1-4)][Neu5Ac(a2-6)Gal(b1-4)GlcNAc(b1-2)[Neu5Ac(a2-6)Gal(b1-4)GlcNAc(b1-6)]Man(a1-6)]Man(b1-4)GlcNAc(b1-4)GlcNAc
Procedure, shortened: as §1

[37] = target: Neu5Ac(a2-6)Gal(b1-4)GlcNAc(b1-2)[Neu5Ac(a2-6)Gal(b1-4)GlcNAc(b1-6)]Man(a1-6)[Neu5Ac(a2-6)Gal(b1-4)GlcNAc(b1-2)Man(a1-3)][GlcNAc(b1-4)]Man(b1-4)GlcNAc(b1-4)GlcNAc
Procedure, shortened: as §1

Neu5Ac(b2-6)GalNAc = target: Neu5Ac(b2-6)GalNAc
Procedure, shortened: as §1

[38] = target: Neu5Gc(a2-3)Gal(b1-3)GlcNAc
Procedure, shortened: as §1

[39] = target: Neu5Gc(a2-8)Neu5Ac(a2-3)Gal(b1-4)GlcNAc
Procedure, shortened: as §1

B1: Pbx1 (Cryptococcus neoformans) (protein)
chain: ATTKCLVSGDQDSINNALALGGEGTTVTLCPGSVHRLNSSIIFTAPSQTLTTLGNPKDRNRAMLVVDGEDLACAIRADCKQCSHAMIRSLVIDGNRPQLLRIPKGDALIEVGNAESQTVRDCKLYEPRGWSALHFREGDERQCRFGHIVDNEIGPCGEEWDDEYDSMDETKPLWGNPRADGISLACKDSIVERNVVYDATDGAIVLFGSAGSTVKNNHVYARTRVILGGINLVDYEPWDGDYTNVKVHHNHLYALGRYFKVGIVIGPASWSDDTESVVHSASVTDNEFSGGYWGYGIVVASAKNFEVLRNKVIWDGEQGVARFSGVPGSRCPKAPENGKPTAFLINRGSAKGIFQDDFVNGEVQHIICLNPDQDPPYKPWRFRDSPEAIAAKQAENPTANSAFDSRIAEALVSYQMSLLNSMDAMTQKVEHLTNPIVDDALPFVHEHERAEADKKARQEASRKEKESGNKDVDMLNVKVEELEKSGRRLKKALDGLKSDFEGLSGRLKKSADENKPIIETIFVTSQNLLLGATSQQN
glycan array binding signal (z-score) [1]: 2.82 | glycan array binding signal (z-score) [2]: -0.654 | glycan array binding signal (z-score) [3]: -0.203 | glycan array binding signal (z-score) [4]: 0.002 | glycan array binding signal (z-score) [5]: 0.252 | glycan array binding signal (z-score) [6]: 2.34 | glycan array binding signal (z-score) [7]: 1.04 | glycan array binding signal (z-score) [8]: 2.14 | glycan array binding signal (z-score) [9]: -0.304 | glycan array binding signal (z-score) [10]: 0.415 | glycan array binding signal (z-score) [11]: -0.533 | glycan array binding signal (z-score) [12]: 15 | glycan array binding signal (z-score) [13]: -0.195 | glycan array binding signal (z-score) [14]: 0.072 | glycan array binding signal (z-score) [15]: 2.91 | glycan array binding signal (z-score) [16]: 2.41 | glycan array binding signal (z-score) [17]: 5.6 | glycan array binding signal (z-score) [18]: 4.38 | glycan array binding signal (z-score) [19]: 1.03 | glycan array binding signal (z-score) [20]: 2.33 | glycan array binding signal (z-score) (Gal(b1-6)Gal): -0.233 | glycan array binding signal (z-score) (Gal4S6S(b1-4)GlcNAc): -0.366 | glycan array binding signal (z-score) (Gal6S(b1-3)GlcNAc): 0.304 | glycan array binding signal (z-score) [21]: 0.766 | glycan array binding signal (z-score) (Glc(a1-4)Glc): 0.352 | glycan array binding signal (z-score) [22]: -0.56 | glycan array binding signal (z-score) (GlcA(b1-3)GlcNAc): 0.759 | glycan array binding signal (z-score) [23]: 0.052 | glycan array binding signal (z-score) [24]: -0.137 | glycan array binding signal (z-score) [25]: -0.848 | glycan array binding signal (z-score) (GlcNAc(b1-3)Gal): -0.639 | glycan array binding signal (z-score) [26]: -0.235 | glycan array binding signal (z-score) [27]: -0.565 | glycan array binding signal (z-score) [28]: -0.631 | glycan array binding signal (z-score) [29]: -0.045 | glycan array binding signal (z-score) (GlcNAc(b1-6)GalNAc): -0.262 | glycan array binding signal (z-score) (MurNAc(b1-4)GlcNAc): 5.14 | glycan array binding signal (z-score) [30]: 0.345 | glycan array binding signal (z-score) [31]: -0.618 | glycan array binding signal (z-score) [32]: -1.05 | glycan array binding signal (z-score) [33]: 0.071 | glycan array binding signal (z-score) [34]: 3.7 | glycan array binding signal (z-score) [35]: 0.371 | glycan array binding signal (z-score) [36]: 2.36 | glycan array binding signal (z-score) [37]: -0.36 | glycan array binding signal (z-score) (Neu5Ac(b2-6)GalNAc): -0.769 | glycan array binding signal (z-score) [38]: -0.531 | glycan array binding signal (z-score) [39]: -0.771
